Assay outcomes deposited in PubChem BioAssay by several laboratories.
A selection: hits, their analogues and other compounds. The true share with any hit is near 2.1%.
aDG glyco up: activators of alpha-DG glycosylation, primary screen, uHTS, Pro5-aDG cells, AlphaScreen; alpha-DG glycosylation AlphaScreen (IIH6); 0% Pro5, 100% B10-LARGE cell signal; activation, % at 10 µM; 0.22% of 360,000 active;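 active = activation of at least 8% versus controls, or a plate z-score of at least 8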;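 note: Pro5 are CHO cells carrying HIG-tagged alpha-DG that lacks glycosylation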
GalR3 antagonist: GalR3 antagonists in HEK293 cells, primary screen, cell-based, fluorescence readout; HEK293 GalR3-CNG cAMP membrane potential fluorescence; galR3 body fused to GalR1 C-terminus; inhibition, % at 3 µM; 0.44% of 360,000 active; AID 651719, 2012;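 active = inhibition above the screen-wide average plus 3 SD, cut at about 13% in these data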;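 note: forskolin and galanin both at EC90 stimulate the cells; cAMP rise reported by CNG channel membrane potential dye signal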
Target sequence (O60755 1-299 limits assumed): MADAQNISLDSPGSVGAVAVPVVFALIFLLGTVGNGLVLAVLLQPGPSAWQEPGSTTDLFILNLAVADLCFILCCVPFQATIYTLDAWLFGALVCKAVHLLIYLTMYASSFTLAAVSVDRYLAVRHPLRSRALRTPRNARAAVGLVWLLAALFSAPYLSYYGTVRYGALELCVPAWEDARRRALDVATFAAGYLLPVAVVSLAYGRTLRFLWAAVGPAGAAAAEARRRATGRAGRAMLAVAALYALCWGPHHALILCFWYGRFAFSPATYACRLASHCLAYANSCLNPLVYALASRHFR
Env fusion inh: inhibitors of HIV-1 Env-driven cell-cell fusion, primary screen, HeLa-JRFL effector, CEM21 target cells, luciferase | 1.1% of 360,000 active | inhibition, % at 12.3 µM;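 active = mean replicate inhibition score of at least 50 and every replicate individually at or above 50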
Gli-Sufu block: Gli-Sufu pathway antagonists, primary screen, luciferase luminescence, Sufu-KO-LIGHT cells, uHTS. AID 588413, 2011. inhibition, % at 5 µM. Sufu-KO-LIGHT fibroblasts, Gli luciferase reporter luminescence. 0.74% of 340,000 active;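 active = inhibition above about 55%, limit read from the data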
COUP-TFII inh: NR2F2 transcriptional activity inhibitors, primary screen, cell-based, luciferase reporter, HEK293T, luminescence; COUP transcription factor 2 (Homo sapiens), P24468; HEK293T NGFI-A luciferase reporter; inhibition, % at 8.6 µM; 0.7% of 370,000 active; AID 686940, 2013;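 active = inhibition above a per-plate cutoff, mean inhibition of test wells between control levels plus 3 SD, cut at about 38% in these data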;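 note: cells cotransfected with COUP-TFII expression vector driving the NGFI-A reporter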
Target sequence (P24468 whole entry, looked up): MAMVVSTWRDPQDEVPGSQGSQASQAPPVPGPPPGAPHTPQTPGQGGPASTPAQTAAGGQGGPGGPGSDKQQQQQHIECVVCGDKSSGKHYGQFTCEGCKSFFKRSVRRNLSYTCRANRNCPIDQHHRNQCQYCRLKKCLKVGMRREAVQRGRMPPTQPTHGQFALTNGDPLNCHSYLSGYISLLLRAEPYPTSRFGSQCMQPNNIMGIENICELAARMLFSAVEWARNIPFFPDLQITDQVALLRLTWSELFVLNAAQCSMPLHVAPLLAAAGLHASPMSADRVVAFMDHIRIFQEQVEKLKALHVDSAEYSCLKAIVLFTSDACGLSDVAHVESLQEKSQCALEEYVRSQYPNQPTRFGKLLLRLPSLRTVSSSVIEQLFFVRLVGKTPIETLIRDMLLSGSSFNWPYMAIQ
Gli-Sufu confirm: Gli-SUFU pathway antagonists, confirmation, single concentration, luciferase luminescence, Sufu-KO-LIGHT cells; shares compounds with Gli-Sufu block; Gli luciferase reporter; inhibition, % at 5 µM; 40% of 2,500 active; AID 602428, 2012;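 active = mean inhibition at 5 µM reaching about 45%, limit read from the data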
Gli cytotox: cytotoxicity in Sufu-KO-LIGHT cells, confirmation, cytotoxicity control for Gli-SUFU antagonist project, cell-based, ATP luminescence, single concentration | shares compounds with Gli-Sufu block | cytotoxicity, % at 5 µM | 32% of 2,500 active;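 active = mean cytotoxicity at 5 µM above about 25%, limit read from the data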;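 note: cells exposed to compound overnight for roughly 16 to 18 hours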
Wnt3a cs: Wnt3a reporter signal inhibition, confirmation, counter-screen for Gli-SUFU antagonist project, Wnt-LIGHT cells, luminescence, single concentration. shares compounds with Gli-Sufu block. Wnt3a-driven luciferase reporter. inhibition, % at 6.25 µM. 20% of 2,500 active;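 active = mean inhibition above about 25%, limit read from the data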
A number is an active result; i = inactive; nt = no result given; [ ] = dose if it differs, or a comment.

SMILES	aDG glyco up	GalR3 antagonist	Env fusion inh	Gli-Sufu block	COUP-TFII inh	others
O=C1C(=O)N(CCCn2ccnc2)C(c2ccc(Br)cc2)/C1=C(\O)c1ccc2c(c1)OCCO2 (stereo not given)	i	i	i	i	i
CCOc1ccccc1NC(=O)C(=O)N/N=C/c1cc(Br)ccc1O	i	i	i	56	i	Gli-Sufu confirm=63;Gli cytotox=39;Wnt3a cs=59
N#Cc1ccc(-c2cn(-c3ccccc3)c3[n+]2CCCS3)cc1	i	i	i	i	i
CC(C)NC(=O)N[C@@H]1C=C[C@@H](CC(=O)NCCCN(C)C)O[C@@H]1CO	nt	nt	i	nt	nt
CN(C)c1ccc(C(=O)Nc2nc3c(s2)CCCC3)cc1	i	i	i	i	i
C[C@@H]1CN([C@@H](C)CO)C(=O)c2cc(NS(=O)(=O)c3cccs3)ccc2O[C@@H](C)CCCCO[C@H]1CN(C)Cc1ccc(C(F)(F)F)cc1	nt	nt	58.4[16.7 µM]	nt	nt
FC(F)Oc1ccc(-c2c[n+]3c(n2-c2ccccc2)CCCCC3)cc1	i	i	i	60	i	Gli-Sufu confirm=70;Gli cytotox=i;Wnt3a cs=i
O=C(Cn1cc(C(=O)c2ccco2)c2ccccc21)Nc1ccccc1F	i	i	i	60	i	Gli-Sufu confirm=73;Gli cytotox=i;Wnt3a cs=i
COc1ccccc1CNS(=O)(=O)c1ccc(-c2cc(C)no2)cc1	i	i	i	i	i	Gli-Sufu confirm=i;Gli cytotox=57;Wnt3a cs=i
O=C(Nc1ccc2oc(-c3ccncc3)nc2c1)c1ccccc1	i	i	i	85	i	Gli-Sufu confirm=i;Gli cytotox=i;Wnt3a cs=i
CCC(=O)N1c2ccc(S(=O)(=O)N3CCN(CC)CC3)cc2CC1C (stereo not given)	i	i	i	i	i
COCc1cc(=O)[nH]c(Nc2nc3ccc(C)cc3o2)n1	i	i	nt	i	i	Gli-Sufu confirm=63;Gli cytotox=26;Wnt3a cs=i
COC(=O)c1cc(C(=O)c2ccc(Cl)cc2)n2c(=O)/c(=C\N(C)C)sc12	i	i	i	57.5	i	Gli-Sufu confirm=i;Gli cytotox=i;Wnt3a cs=i
C[C@@H]1CCCCO[C@@H](CN(C)C(=O)Nc2ccccc2)[C@H](C)CN([C@H](C)CO)C(=O)c2cc(NS(=O)(=O)c3cn(C)cn3)ccc2O1	nt	nt	i	nt	nt
CNC(=O)C[C@@H]1CC[C@H]2[C@@H](COc3ccc(NC(=O)c4ccc(C(F)(F)F)cc4)cc3C(=O)N2C)O1	nt	nt	i	nt	nt
O=S(=O)(NCc1ccncc1)c1ccc(S(=O)(=O)NCC2CCCO2)cc1 (stereo not given)	i	i	nt	i	i	Gli-Sufu confirm=i;Gli cytotox=i;Wnt3a cs=26
COCC(=O)N(C)C[C@@H]1Oc2ncc(C#Cc3ccc(OC)cc3)cc2C(=O)N([C@H](C)CO)C[C@@H]1C	nt	nt	i	nt	nt
COc1ccc(CNCCc2ccc(Cl)cc2)cc1OCc1ccccc1	2.7	nt	nt	i	nt	Gli-Sufu confirm=i;Gli cytotox=i;Wnt3a cs=i
COC(=O)c1ccc2c(c1)C(C)(C)C(/C=C/c1ccc(O)cc1)=[N+]2C	i	i	i	66.0	i
Cc1cccnc1NC(=O)c1ccc(Cl)c(S(=O)(=O)N2CCCCCC2)c1	i	i	nt	84	i	Gli-Sufu confirm=i;Gli cytotox=i;Wnt3a cs=i
COc1ccc(CN2C(=O)C(C)N(C(=O)c3c(F)cccc3F)c3ccccc32)cc1 (stereo not given)	i	i	i	i	i
CCS(=O)(=O)Nc1ccc2c(c1)C(=O)N(C)C[C@H](OC)[C@@H](C)CN(CC1CCCC1)[C@H](C)CO2	nt	nt	i	nt	nt
Cc1noc(C)c1S(=O)(=O)Nc1ccc2c(c1)C(=O)N([C@H](C)CO)C[C@H](C)[C@@H](CN(C)C(=O)NC1CCCCC1)OCCCC[C@H](C)O2	nt	nt	i	nt	nt
C[C@@H]1CCCCO[C@@H](CN(C)C(=O)Nc2ccc(C(F)(F)F)cc2)[C@@H](C)CN([C@H](C)CO)C(=O)c2cc(NC(=O)c3ccccc3)ccc2O1	nt	nt	i	nt	nt
CCOc1ccc(NC(=O)CCNC(=O)C2CCN(S(=O)(=O)c3ccccc3)CC2)cc1	i	i	i	57	i	Gli-Sufu confirm=i;Gli cytotox=26;Wnt3a cs=i
SMILES	aDG glyco up	GalR3 antagonist	Env fusion inh	Gli-Sufu block	COUP-TFII inh	others
CCC(C)[C@H]1CN=C(N)N1CC1CCCCC1 (stereo not given in full)	nt	nt	nt	65	nt	Gli-Sufu confirm=68;Gli cytotox=26;Wnt3a cs=29
COc1ccc2ccccc2c1/C=N\NC(=O)c1cccnc1	i	i	i	i	i
CN(C(=O)c1ccc(NC(=O)Cc2cccc(NC(=O)C3CCCN(C(=O)C4CCC4)C3)c2)cc1)C1CCCC1 (stereo not given)	i	i	i	57	i	Gli-Sufu confirm=i;Gli cytotox=i;Wnt3a cs=i
CN(C)CCCN1C(=O)C2CCc3[nH]c4ccccc4c3C2C1=O (stereo not given)	i	i	i	i	i	Gli-Sufu confirm=i;Gli cytotox=i;Wnt3a cs=i
COc1ccccc1N(O)C1CC(=O)N(c2ccc(Br)cc2)C1=O (stereo not given)	i	i	i	i	i
COc1ccc(S(=O)(=O)Nc2ccc3c(c2)C(=O)N([C@H](C)CO)C[C@H](C)[C@H](CN(C)Cc2ccncc2)OCCCC[C@@H](C)O3)cc1	nt	nt	i	nt	nt
CCOC(=O)N(C)C[C@@H]1OCc2cn(nn2)CCCC(=O)N([C@@H](C)CO)C[C@@H]1C	nt	nt	i	nt	nt
C[C@H](CO)N1C[C@H](C)[C@@H](CN(C)Cc2ccc(F)cc2)Oc2cc(Br)ccc2S1(=O)=O	nt	nt	i	nt	nt
OCCC1CN(Cc2cc(F)ccc2F)CCN1CCCc1ccccc1 (stereo not given)	i	i	i	i	i	Gli-Sufu confirm=i;Gli cytotox=i;Wnt3a cs=i
O=[N+]([O-])c1ccc(/C=N/N/C(=N/c2ccccn2)c2ccccn2)cc1	i	i	nt	i	i
CN(CCOc1ccc(Cl)cc1)C(=O)c1cccc(S(=O)(=O)N2CCN(c3ccc(F)cc3)CC2)c1	i	nt	nt	70	nt	Gli-Sufu confirm=64;Gli cytotox=26;Wnt3a cs=i
CC1CCCCN1C(=O)Cn1cnc2cc([N+](=O)[O-])ccc2c1=O (stereo not given)	i	i	i	55	i	Gli-Sufu confirm=i;Gli cytotox=i;Wnt3a cs=i
Cn1cc(C(=O)N/N=C/c2c(O)ccc3ccccc23)ccc1=O	i	i	i	i	i
C[C@@H]1CCCCO[C@@H](CN(C)S(=O)(=O)c2ccc(F)cc2)[C@H](C)CN([C@@H](C)CO)C(=O)c2cc(NC(=O)CCCN(C)C)ccc2O1	nt	nt	i	nt	nt
C[C@H]1CN([C@@H](C)CO)C(=O)c2cc(/C=C/c3ccccc3)cnc2O[C@@H]1CN(C)Cc1cncnc1	nt	nt	i	nt	nt
Cc1nc2ccccc2n1-c1nc(-c2ccco2)cc(C(F)(F)F)n1	i	i	i	68	i	Gli-Sufu confirm=78;Gli cytotox=i;Wnt3a cs=77
COc1ccccc1C(=O)N(CCC1CCCN1C)c1nc2ccccc2s1 (stereo not given)	i	i	i	i	57.7
COc1cc(OC)c(/C=N/NC(=O)COc2cccc3cccnc23)c(OC)c1	i	i	i	56	i	Gli-Sufu confirm=i;Gli cytotox=i;Wnt3a cs=i
